Assay outcomes (PubChem BioAssay)
A selection: hits, their analogues and other compounds. The true share with any hit is near 3.7%.
PI5P4Ka inh: blocks human PI5P4K alpha kinase activity. P48426. PI5P4Kalpha enzyme, ADP-Glo luminescence, 60 min; active compounds read low. max response, %. 1.2% of 330,000 active. AID 652105; active = max response of -50% or lower; inconclusive = between -30% and -50%; inactive = -30% or higher; note: value at the top dose of about 77 µM; % is set by controls: 0 for no effect and ±100 for the full control effect
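Human PI5P4Kalpha with substrate in 0.038 M HEPES pH 7.4, 0.28 mM EGTA, 0.1% CHAPS, 5% DMSO; reaction started with 5 microM ATP (final), 60 min at room temperature. ADP formed read by ADP-Glo luminescence.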
FEN1 inh: human FEN1 inhibition; Recombinant FEN1 flap cleavage, fluorescence, 15 min; Potency, µM (titrated, usually from 114 µM), for the others: at the highest dose activity change, negative = inhibition, hits mostly inhibitors; 0.35% of 390,000 active; P39748; AID 588795; note: potency is the fitted concentration of half-maximal effect; % is set by controls: 0 for no effect and ±100 for the full control effect; nearly all actives have a fitted effect of over 65% in size
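Compounds are tested as a concentration series against 10 nM FEN1; after a 15 min room-temperature preincubation, 50 nM substrate starts cleavage, with plate reads at 0 and 15 min. Normalized responses are fitted by a Hill equation.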
TCR activator: activators of T cell receptors. 330,000 tested, under 10 active. Potency, µM (series often up to 9.22 µM), without a hit: at the top dose activation of IL-2 secretion, actives largely listed as activators. primary human leukocytes, anti-CD3, IL-2 HTRF, 48 h; note: % of control where 0% means no effect
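IL-2 release read by HTRF sandwich (Eu cryptate donor, d2 acceptor, 665 nm emission) after 48 hr exposure of primary human leukocytes to compound together with anti-CD3 beads in the absence of co-stimulatory signals.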
PLK1 PBD inh: blocks phosphopeptide binding to human PLK1 polo-box domain; AID 720504; Plk1 PBD binding of FITC phosphopeptide, fluorescence polarization; P53350; 2.8% of 360,000 active; Potency, µM, for inactives: max response, negative = inhibition, actives largely listed as inhibitors; note: potency is the fitted concentration of half-maximal effect; series mostly up to about 57 µM; % is set by controls: 0 for no effect and ±100 for the full control effect; nearly all actives have a fitted effect of over 65% in size
Target sequence (P53350 whole entry, looked up, the tested form may be a part): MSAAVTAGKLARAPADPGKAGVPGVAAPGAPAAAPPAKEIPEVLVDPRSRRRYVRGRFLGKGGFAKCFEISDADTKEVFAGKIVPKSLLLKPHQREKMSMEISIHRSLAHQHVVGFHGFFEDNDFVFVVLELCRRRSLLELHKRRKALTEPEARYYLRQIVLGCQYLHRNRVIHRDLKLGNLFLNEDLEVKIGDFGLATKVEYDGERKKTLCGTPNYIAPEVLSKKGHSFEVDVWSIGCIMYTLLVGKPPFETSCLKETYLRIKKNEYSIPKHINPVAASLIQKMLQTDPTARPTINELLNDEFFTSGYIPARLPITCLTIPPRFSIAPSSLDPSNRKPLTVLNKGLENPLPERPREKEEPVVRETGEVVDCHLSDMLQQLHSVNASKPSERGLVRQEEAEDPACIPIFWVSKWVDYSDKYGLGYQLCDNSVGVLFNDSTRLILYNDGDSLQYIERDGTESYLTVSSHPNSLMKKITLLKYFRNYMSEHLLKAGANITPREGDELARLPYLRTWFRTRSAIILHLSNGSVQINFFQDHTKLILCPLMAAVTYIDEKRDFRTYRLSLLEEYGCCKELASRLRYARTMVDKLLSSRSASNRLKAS
VDR inhibitor: vitamin D3 receptor (human) inhibition. VDR-SRC2-3 peptide fluorescence polarization, 2 h. P11473. AID 504847. 0.93% of 400,000 active. Potency, µM, for the others: max response, negative = inhibition, actives largely listed as inhibitors; note: potency is the fitted concentration of half-maximal effect; % is set by controls: 0 for no effect and ±100 for the full control effect
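FP read-out; VDR + SRC2-3 coactivator peptide; 23 nl compound by pintool; 2 h RT incubation; reagents held at 4 deg C, protected from light.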
WRN helicase inh: inhibitors of human WRN helicase. Q14191. WRN helicase unwinding, fluorescent forked duplex, kinetic. Potency, µM (highest dose often 114 µM), for inactives: at the highest dose activity change, negative = inhibition, usual class: inhibitors. 0.46% of 360,000 active. AID 651768; note: potency is the fitted concentration of half-maximal effect; % is set by controls: 0 for no effect and ±100 for the full control effect; nearly all actives have a fitted effect of over 55% in size
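Primary qHTS, 1536-well format. 20 nM WRN + compound, 15 min RT; start with 100 nM forked fluorophore/quencher duplex, 2 mM ATP (final); kinetic read ex 525/em 598 nm.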
* marks the source's active call; other numbers are inactive results; ? = inconclusive; / = no result given; ! = a repeat was not active; [ ] = dose if it differs, or a comment. Unless noted, calls come from the whole dose curve; as a rule, active = well fitted curve in the direction sought with a large enough effect; inconclusive = small, poorly fitted or top-dose-only effect, or another doubt; inactive = no such curve, though single readings can be large; an effect the other way counts as inactive or inconclusive.

SMILES	PI5P4Ka inh	FEN1 inh	TCR activator	PLK1 PBD inh	VDR inhibitor	WRN helicase inh
CCOC(=O)c1c(NC(=O)Cc2ccccc2)sc2c1CCN(CC)C2	12.4	-7.8%	-3.2%	-6.1%	2.4%	-5.9%
N#Cc1c(-c2ccc(F)cc2)cc(-c2ccccc2)nc1SCC(=O)NCC(=O)O	-20.4	?	-2.2%	18.9µM*	?	-0.8%
C#CCNC(=O)C(C)c1ncc(C(F)(F)F)cc1Cl (centres undefined)	-4.5	-3.2%	1.5%	6.7µM*	?	-4.1%[57.1 µM]
CCCn1c(C)cc(/C=C(\C#N)C(=O)O)c1C	-15.9	-9.3%	5.6%	-12.7%	-1.8%	2.9%
Cc1ccc2c(c1)C(=C(C#N)C#N)C(=O)N2CCN1CCCCC1	-10.7	-6.2%	8.8%	?	12.1%	13.4%
CCOC(=O)c1cc(-c2ccccc2)n(-c2cccc(C(=O)N(C)c3ccc(C)cc3)c2)c1C	/	-6.6%	/	/	4.1%	/
O=C(COc1ccccc1/C=C\c1nc(O)c([N+](=O)[O-])c(=O)[nH]1)Nc1ccccc1	-54.6*	-22.1%	-1.1%	-17.9%	?	?
Cc1cc(/C=C(\C#N)C(=O)O)c(C)n1-c1ccc(Br)cc1	-17.9	3.2%	-1.0%	33.6µM*	-8.4%	1.5%
CCc1ccc(CN2CC(C(=O)O)CC2=O)cc1 (centres undefined)	/	-2.9%	7.9%	-0.7%	2.2%	-1.0%
CCOC(=O)N1CCN(C(=O)CSc2nnc(-c3cccc(OC)c3)o2)CC1	?	-4.9%	4.4%	3.36µM*	?	-6.0%
Cc1ccc(S(=O)(=O)CCC(=O)c2ccc(F)cc2)cc1	2.7	-14.7%	-4.8%	10.6µM*	?	-15.6%
O=C(CC(NS(=O)(=O)c1ccc(Cl)cc1)c1ccco1)NCc1ccco1 (centres undefined)	-14.9	0.0%	-0.4%	29.9µM*	-12.9%	-16.4%[57.1 µM]
C=CCN=c1scc(-c2ccco2)n1/N=C/c1ccc(O)c(O)c1O	-72.9*	?	3.6%	7.52µM*	-12.0%	50.1µM*
O=Cc1c(Sc2ccccn2)nc2ccccn2c1=O	4.7	14.6%	1.5%[46.1 µM]	-10.8%	-9.9%	-5.6%[57.1 µM]
CC(=O)Nc1ccc(N(C(=O)Cn2nnc3ccccc32)C(C(=O)NCc2ccccc2)c2ccc(C)cc2)cc1 (centres undefined)	/	-7.8%	/	/	-9.0%	/
O=C(NCc1ccc(F)cc1)c1cc2cccc3c2n1CCS3	/	?	/	/	21.8%	/
CCc1nnc(N/N=C/c2ccc(O)c(OC)c2)n1N	-0.1	-17.5%	-0.4%	-5.3%	?	0.7%[11.6 µM]
O=C(c1ccco1)N1CCN(Cc2nnnn2CC2CCCO2)CC1 (centres undefined)	-19.4	-0.1%	-1.5%	11.9µM*	?	8.2%
CCCc1c(C(=O)OCC)sc(N)c1C#N	-14.6	16.3%	-5.6%	18.9µM*	-10.6%	-8.3%
O=C(O)Cc1cccc(OCCCN(Cc2cccc(C(F)(F)F)c2Cl)CC(c2ccccc2)c2ccccc2)c1	/	/	/	/	39.8µM*	/
COc1ccc(S(=O)(=O)N/N=C\c2ccccc2F)cc1	2.1	17.9%	2.9%	-18.9%	7.5%	-0.1%
CCOC(=O)c1c(N)sc2c1CCN(Cc1ccccc1)C2	/	-21.4%	/	/	39.8µM*	/
Cc1cc(C)c2nc(N3C(=O)C(O)=C(C(=O)c4ccco4)C3c3cccc(O)c3)sc2c1 (centres undefined)	-60.5*	-30.7%	-58.8%	26.7µM*	79.4µM*	-6.0%
Cc1ccnc(NC(c2ccccn2)c2c(C)[nH]c3ccccc23)c1 (centres undefined)	-3.2	-7.9%	1.6%	11.9µM*	?	-18.3%
COc1cccc(C(=O)Nc2nc(-c3ccccc3)c(-c3ccccc3)o2)c1	0.6	0.4%	2.0%[46.1 µM]	?	-19.6%	-4.2%
SMILES	PI5P4Ka inh	FEN1 inh	TCR activator	PLK1 PBD inh	VDR inhibitor	WRN helicase inh
COc1cc(C)c(S(=O)(=O)N2CCCC2)cc1C(C)C	0.0	-19.4%	9.3%	26.7µM*	-9.2%	-4.3%
CN(C)c1ccc(C=O)c(Cl)c1	/	-16.3%	/	/	/	/
O=C(O)/C=C/c1ccc2c(c1)S(=O)(=O)N(C1CCCC1)[C@H]2CC(=O)O	/	11.2%	/	/	/	/
CCCn1c2ccccc2c2cnn(CC(=O)N(CCCOC(C)C)Cc3ccco3)c(=O)c21	/	-24.5%	/	/	4.9%	/
COc1cc(/C=C(\C#N)C(=O)Nc2cccc(C(=O)O)c2)ccc1OCc1ccc(F)cc1	-26.7	?	2.1%	?	?	-0.1%[11.6 µM]
O=C(COC(=O)c1ccc(NS(=O)(=O)c2cccs2)cc1)Nc1nc2c(F)c(F)c(F)cc2s1	-90.4*	-32.2%	-3.8%	-24.7%	-7.8%	-34.6%
COC(=O)c1c(NC(=O)Nc2ccc(Cl)cc2)sc(C)c1C	-1.8	-0.5%	-7.6%	0.0%	9.5%	2.9%
O=C(Cl)COCc1ccccc1	/	/	/	/	-0.1%	/
Cc1cc(-n2nc3ccc(Cl)cc3n2)c(O)c(C(C)(C)C)c1	/	/	/	/	-2.9%	/
O=C(/C=C/c1cccc([N+](=O)[O-])c1)OCC(=O)c1ccccc1	-5.7	-16.8%	1.9%	1.9%	-8.6%	-0.1%
CCn1cc(C(=O)N2CCN(c3ccccc3OC)CC2)c(=O)c2cc(S(=O)(=O)N3CCC(C)CC3)ccc21	/	-20.0%	/	/	-11.3%	/
COc1cc(O)c(C=NN2C(=O)CSC2=S)c(OC)c1	-75.5*	/	/	-24.0%	/	-21.1%
CCCC[C@@]1(C2CCCC2)Cc2cc(OCC(=O)O)c(Cl)c(Cl)c2C1=O	8.4	-3.1%	3.5%	-26.5%	50.1µM*!	3.0%
CC(C)CCNc1nc(Nc2ccccc2)c2cnn(C)c2n1	/	-21.1%	/	/	10.2%	/
COc1ccc(S(=O)(=O)c2cnc3ccc(Cl)cc3c2N2CCCCC2C)cc1 (centres undefined)	/	-14.2%	/	/	9.6%	/
Cc1ccccc1OCCN1C(=O)C(=O)c2cccc(C)c21	2.7	8.8%	-4.1%[46.1 µM]	?	50.1µM*	-3.6%
O=C(O)c1ccc(/C=N/NC(=O)c2ccc(CN3c4cccc5cccc(c45)S3(=O)=O)cc2)cc1	-54.0*	?	-2.5%	33.6µM*	-2.5%	?
